The structures appear in SMILES notation. Where “and” joins values, the source holds several entries; their conditions need not be identical. Equal entries are not always repeated. The panel holds about 83,000 compounds, 20% with a hit somewhere; the sample as a whole holds those more often.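 Compound tested at a single concentration for 48 hours in 96-well plates; a percent growth value below 10 was scored as active.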 Calls of active or inactive are those of the source.

Data on six molecules can be found in PubChem BioAssay (NCI).

The test system of this assay is HL-60(TB) leukemia. The experiment in a line: NCI-60 one-dose screen, 48 h (100 = growth as untreated, 0 = no growth, -100 = all killed). The settings on record: 10 µM unless noted.
On to `Nc1nn2c(-c3cc4cc(Br)ccc4oc3=O)ccnc2c1N=Nc1ccc(S(N)(=O)=O)cc1`, for which the growth was 104% (inactive).
As for `CC1(C)CC(=O)C2=C(C1)OC(N)=C(c1nc3ccccc3[nH]1)C2c1ccc(Cl)cc1` (stereo unspecified), the figure is 22% (inactive) and 106% (inactive); as for `CN(C)CCn1c2ccccc2c2nc3cc4ccccc4cc3nc21`, -51.2% (active); as for `CC12CC[C@@H]3[C@]4(C)COC(c5cn[nH]c5-c5cccc(Br)c5)O[C@@H]4CC[C@@]3(C)[C@@H]1CC(C1=CCOC1=O)O2` (stereo partly specified), 13% (inactive).
For the molecule `CC(=O)Oc1ccc(/C=C/C(=O)N[C@@H](Cc2ccccc2)C(O)C(=O)NCc2ccccc2)cc1OC(C)=O` (stereo partly specified), the growth was 79.4% (inactive).
As for `C=CCSc1nnc(-c2ccc(-c3nc4ccccc4[nH]3)cc2)o1`, the figure is 57.6% (inactive).
